According to PubChem BioAssay (Tox21):
Several values for one entry are separate records, joined by “and”; a condition that tells them apart may be missing. Equal entries are not always repeated. Results filed as inconclusive are left out. Entries that show only a call come without a potency. Activity calls are given as the source filed them. Calls follow the shape of the dose curve; as a rule, active = well fitted cell-killing curve with a large enough effect in the repeat runs; inconclusive = weak or mixed curves, or effect the other way; inactive = flat fitted curve, though single readings scatter.

Experiment: qHTS assay to identify small molecule antagonists of the androgen receptor (AR) signaling pathway using the MDA cell line - cell viability counter screen (AID 743041; also: nearly all actives have a fitted effect of over 45% in size)
Conditions: MDA-kb2 viability, CellTiter-Fluor, 16 h, cells co-treated with R1881 androgen agonist; series mostly up to 70.3 µM
Excerpt: National Center for Advancing Translational Sciences [NCATS]
NIH Chemical Genomics Center [NCGC]
U.S. Environmental Protection Agency [EPA]
National Institutes of Environmental Health Sciences [NIEHS]
National Toxicology Program [NTP]
U.S. Food and Drug Administration [FDA]
Androgen receptor (AR), a nuclear hormone receptor, plays a critical role in AR-dependent prostate cancer and other androgen related diseases. Endocrine disrupting chemicals (EDCs) and their interactions with steroid hormone receptors like AR may cause disruption of normal endocrine function as well as interfere with metabolic homeostasis, reproduction, developmental and behavioral functions. To identify the compounds that inhibit AR signaling, MDA-kb2 AR-luc cell line (from ATCC, deposited by Wilson et al.) was used to screen the Tox21 10K compound library. MDA-kb2 AR-luc cell line is human breast carcinoma cell line that was stably transfected with a luciferase reporter gene under control of the MMTV promoter containing response elements for both androgen receptor (AR) and glucocorticoid receptor (GR). The cytotoxicity of the Tox21 compound library against the MDA-kb2 AR-luc cell line was tested in parallel by measuring the cell viability using CellTiter-Fluor assay (Promega, Madison, WI) in the same wells.
Tox21 Assay Protocol Summary:
MDA-kb2 AR-luc cells were dispensed at 3,000 cells/4 uL/well of culture medium into white wall/solid-bottom 1536-well plates using a Multidrop Combi (ThermoFisher Scientific, Waltham, MA) dispenser. After the assay plates were incubated at a 37C and 0% CO2 for 5 hr, 23 nL of compounds dissolved in DMSO, positive controls or DMSO only was transferred to the assay plate by a Pintool station (Kalypsys, San Diego, CA), followed by addition of 1 uL of agonist (R1881) in culture medium using a Bioraptr Flying Reagent Dispenser (FRD) workstation (Beckman Coulter, Indianapolis, IN, USA). The plates were incubated at a 37C and 0% CO2 for 16 h. After 15.5 h incubation, 1uL of CellTiter-Fluor reagent (Promega) was added using a Bioraptr FRD to each plate for measuring cytotoxicity. The fluorescence intensity was quantified on a ViewLux plate reader (PerkinElmer, Shelton, CT) following 30 min incubation at 37C and 0% CO2.
Potency is read from the fitted curve at half-maximal effect.

Question: With `CN(C)CCc1c[nH]c2cccc(O)c12` as the compound, how does the Potency read?
Answer: inactive

Question: For `O=c1ssc(Cl)c1Cl`, which Potency is on record?
Answer: inactive

Question: Which Potency does the source give for `CCN` here?
Answer: inactive

Question: Which Potency does the source give for `CCCCCCCCCC[N+](C)(C)CCCCCCCCCC` here?
Answer: 24.8 µM (active) and 30.6 µM (active)

Question: Which Potency does the source give for `CC(c1ccc(O)cc1)c1ccc(O)cc1` here?
Answer: inactive

Question: With `c1ccc2c(c1)[nH]c1cnccc12` as the compound, how does the Potency read?
Answer: inactive

Question: With `O=c1oc2ccccc2c(O)c1Cc1c(O)c2ccccc2oc1=O` as the compound, how does the Potency read?
Answer: inactive

Question: Which Potency does the source give for `O=[N+]([O-])c1cc([N+](=O)[O-])c2ccccc2c1` here?
Answer: inactive

Question: For `C[C@]12Cc3nonc3C[C@@H]1CC[C@@H]1[C@@H]2CC[C@@]2(C)[C@H]1CC[C@]2(C)O`, which Potency is on record?
Answer: inactive

Question: Which Potency does the source give for `Nc1ccccc1C(=O)Oc1ccc2ccccc2c1` here?
Answer: inactive

Question: With `Cn1cc(C2=C(c3cn(C4CCN(Cc5ccccn5)CC4)c4ccccc34)C(=O)NC2=O)c2ccccc21` as the compound, how does the Potency read?
Answer: inactive

Question: With `c1ccc(OCC2CO2)cc1` (stereo not given) as the compound, how does the Potency read?
Answer: inactive

Question: With `CCCOCC(=Nc1ccc(Cl)cc1C(F)(F)F)n1ccnc1` as the compound, how does the Potency read?
Answer: 61.1 µM (active)

Question: With `O=[N+]([O-])c1c2ccccc2cc2ccccc12` as the compound, how does the Potency read?
Answer: inactive

Question: With `C[C@]12CC[C@@H]3c4ccc(OC(=O)N(CCCl)CCCl)cc4CC[C@H]3[C@@H]1CC[C@@H]2O` as the compound, how does the Potency read?
Answer: inactive

Question: With `COc1ccc(N)cc1N` as the compound, how does the Potency read?
Answer: inactive

Question: With `O=[N+]([O-])O.O=[N+]([O-])O.[Cd]` as the compound, how does the Potency read?
Answer: inactive

Question: With `CC(=O)/C=C/c1ccc2c(c1)OCO2` as the compound, how does the Potency read?
Answer: inactive

Question: For `CCCN(CC)CC1COC2(CCC(C(C)(C)C)CC2)O1` (stereo not given), which Potency is on record?
Answer: inactive

Question: With `CC(Cc1ccc(C(C)(C)C)cc1)CN1C[C@@H](C)O[C@@H](C)C1` (stereo not given in full) as the compound, how does the Potency read?
Answer: inactive

Question: Which Potency does the source give for `N#CSCSC#N` here?
Answer: 62.5 µM (active) and 60.5 µM (active)

Question: With `CCOC(=O)OC1=C(c2cc(C)ccc2C)C(=O)NC12CCC(OC)CC2` (stereo not given) as the compound, how does the Potency read?
Answer: inactive

Question: For `CC(=O)[O-].CC(=O)[O-].O.O.[Cd+2]`, which Potency is on record?
Answer: inactive

Question: With `CCOCCOC(C)=O` as the compound, how does the Potency read?
Answer: inactive

Question: With `CCCCCCCCCCCCCCCC[n+]1ccccc1` as the compound, how does the Potency read?
Answer: 27.3 µM (active) [middle of 4 runs]

Question: Which Potency does the source give for `CCCCCCCCCCCCCCC(Br)C(=O)O` (stereo not given) here?
Answer: inactive

Question: Which Potency does the source give for `ClCc1ccc(Cl)cc1Cl` here?
Answer: inactive

Question: For `CC(C)[C@H](C(=O)OC(C#N)c1cccc(Oc2ccccc2)c1)c1ccc(OC(F)F)cc1` (stereo not given in full), which Potency is on record?
Answer: inactive

Question: For `O=C/C(Cl)=C(/Cl)C(=O)O`, which Potency is on record?
Answer: inactive

Question: With `CCOCn1c(-c2ccc(Cl)cc2)c(C#N)c(Br)c1C(F)(F)F` as the compound, how does the Potency read?
Answer: 3.86 µM (active)

Question: For `CC(C)(C)c1ccc(CSc2cnn(C(C)(C)C)c(=O)c2Cl)cc1`, which Potency is on record?
Answer: 0.0306 µM (active)

Question: For `CNC(C)Cc1ccc2c(c1)OCO2` (stereo not given), which Potency is on record?
Answer: inactive

Question: With `Cc1cc(C)c(C2=C(OC(=O)CC(C)(C)C)C3(CCCC3)OC2=O)c(C)c1` as the compound, how does the Potency read?
Answer: inactive

Question: With `Oc1ccc(C(c2ccc(O)cc2)(C(F)(F)F)C(F)(F)F)cc1` as the compound, how does the Potency read?
Answer: inactive

Question: For `O=C(CBr)c1ccc(O)cc1`, which Potency is on record?
Answer: inactive

Question: Which Potency does the source give for `C[C@]12CC[C@H]3[C@@H](CCC4=CC(=O)CC[C@@]43C)[C@@H]1CC[C@@H]2O` here?
Answer: inactive

Question: For `Cc1cc(C(C)(C)c2cc(C)c(O)c(C)c2)cc(C)c1O`, which Potency is on record?
Answer: inactive

Question: With `COP(=O)(OC)SCn1c(=O)oc2cc(Cl)cnc21` as the compound, how does the Potency read?
Answer: inactive

Question: With `Oc1ccc(C(=C(Cl)Cl)c2ccc(O)cc2)cc1` as the compound, how does the Potency read?
Answer: inactive

Question: With `C[C@@H]1O[C@@H](O[C@H]2C[C@@H](O)[C@]3(CO)[C@H]4[C@H](O)C[C@]5(C)[C@@H](C6=CC(=O)OC6)CC[C@]5(O)[C@@H]4CC[C@]3(O)C2)[C@H](O)[C@H](O)[C@H]1O` as the compound, how does the Potency read?
Answer: inactive
